# Calls of active or inactive are those of the source.
# Assays:
# [1] = E. coli DRC41 culture turbidity changes, primary screen, E. coli filamentation inducer project, strain DRC41, OD650, 48 h (AID 1152);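 further: E. coli MC1000 strain DRC41 lacking acrAB efflux pump and sulA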; settings: E. coli DRC41 (acrAB sulA), higher = more signal, called active from +8 up or from −8 down
# [2] = small-molecule binders of probe aLefty1, primary screen, biochemical, small-molecule microarray, 635/667 nm fluorescence (AID 1153); settings: higher = more signal;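 further: score merges spot fluorescence with signal-to-noise ratio from the scanned slide images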
# [3] = PSAC antagonists in infected red cells, primary screen, cell-based, P. falciparum Indochina, OD700, 1 h (AID 1154); settings: P. falciparum Indochina infected RBC osmotic lysis, higher = more signal, called active from +8 up or from −8 down
# [4] = PSAC antagonists in infected red cells, primary screen, cell-based, P. falciparum Indochina, OD700, 2 h (AID 1155);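 further: lysis reports solute entry through the parasite surface anion channel PSAC; channel blockers reduce lysis of infected cells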; settings: P. falciparum Indochina infected erythrocytes, osmotic lysis OD700; higher = more signal, called active from +8 up or from −8 down
# [5] = osmotic lysis modulators in infected erythrocytes, primary screen, PSAC antagonist project, cell-based, P. falciparum Indochina, OD700, 3 h (AID 1156); settings: higher = more signal, called active from +8 up or from −8 down
# [6] = PSAC antagonists in infected red cells, primary screen, cell-based, P. falciparum Indochina, OD700, 18 h (AID 1157); settings: P. falciparum Indochina infected erythrocytes, osmotic lysis OD700, 18 h; higher = more signal, called active from +8 up or from −8 down
# [7] = modulators of S6 phosphorylation in cells, primary screen, cell-based, A549, cytoblot, luminescence, serum-stimulated (AID 1158); settings: A549 phospho-S6 cytoblot, 5 h, higher = more signal;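 further: serum-stimulated A549 lung adenocarcinoma cells; signal is phosphorylated S6 detected by cytoblot immunostaining with HRP secondary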
# [8] = target: NADPH oxidase 2 (Homo sapiens) (UniProt P04839); experiment: NOX2-dependent H2O2 signal modulators, primary screen, NOX inhibitor project, cell-based, HEK293-NOX2, PMA-stimulated, Amplex Red fluorescence (AID 1159); settings: 45 min, higher = more signal, called active from +8 up or from −8 down; further: test concentration not given here
# Sequence of NADPH oxidase 2 (Homo sapiens) (P04839 whole entry, looked up): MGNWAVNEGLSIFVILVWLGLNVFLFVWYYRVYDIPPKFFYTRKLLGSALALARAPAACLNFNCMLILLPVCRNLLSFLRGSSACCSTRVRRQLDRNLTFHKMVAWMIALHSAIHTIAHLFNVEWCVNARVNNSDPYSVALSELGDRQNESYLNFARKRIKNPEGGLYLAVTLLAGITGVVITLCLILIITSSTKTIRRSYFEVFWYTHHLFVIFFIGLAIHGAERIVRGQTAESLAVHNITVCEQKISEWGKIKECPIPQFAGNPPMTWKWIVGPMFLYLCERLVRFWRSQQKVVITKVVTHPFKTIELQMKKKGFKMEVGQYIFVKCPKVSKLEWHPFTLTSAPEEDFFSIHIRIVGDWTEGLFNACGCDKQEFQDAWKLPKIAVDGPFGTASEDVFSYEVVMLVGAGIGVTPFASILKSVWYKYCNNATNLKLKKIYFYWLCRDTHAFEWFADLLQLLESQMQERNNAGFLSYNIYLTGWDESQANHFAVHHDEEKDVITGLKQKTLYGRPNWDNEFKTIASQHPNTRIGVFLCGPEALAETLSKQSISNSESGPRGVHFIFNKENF
# [9] = target: NADPH oxidase 4 (Homo sapiens) (UniProt Q9NPH5); experiment: NOX4-dependent H2O2 signal modulators, primary screen, NOX inhibitor project, cell-based, HEK293-NOX4, tetracycline-induced, Amplex Red fluorescence (AID 1160); settings: 45 min, higher = more signal, called active from +8 up or from −8 down
# Sequence of NADPH oxidase 4 (Homo sapiens) (Q9NPH5 whole entry, looked up): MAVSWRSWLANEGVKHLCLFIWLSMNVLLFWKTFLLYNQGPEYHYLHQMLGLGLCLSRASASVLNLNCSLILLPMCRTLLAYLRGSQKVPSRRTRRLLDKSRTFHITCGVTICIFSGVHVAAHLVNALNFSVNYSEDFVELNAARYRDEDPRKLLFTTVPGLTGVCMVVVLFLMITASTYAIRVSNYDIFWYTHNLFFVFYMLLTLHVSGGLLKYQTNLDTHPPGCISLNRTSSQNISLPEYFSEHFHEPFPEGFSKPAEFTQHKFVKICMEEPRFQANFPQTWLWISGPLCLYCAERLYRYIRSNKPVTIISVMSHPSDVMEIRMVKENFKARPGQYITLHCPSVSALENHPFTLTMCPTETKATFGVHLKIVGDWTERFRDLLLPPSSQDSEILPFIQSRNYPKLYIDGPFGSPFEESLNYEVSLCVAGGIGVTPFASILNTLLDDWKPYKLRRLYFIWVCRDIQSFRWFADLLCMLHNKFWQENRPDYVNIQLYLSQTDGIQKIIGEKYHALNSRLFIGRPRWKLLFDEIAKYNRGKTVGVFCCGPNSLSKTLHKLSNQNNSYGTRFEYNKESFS
# [10] = target: NADPH oxidase 5 (Homo sapiens) (UniProt Q96PH1); experiment: NOX5-dependent H2O2 signal modulators, primary screen, NOX inhibitor project, cell-based, HEK293-NOX5, Amplex Red fluorescence (AID 1161); settings: HEK293-NOX5, ionomycin, 45 min, higher = more signal
# Sequence of NADPH oxidase 5 (Homo sapiens) (Q96PH1 whole entry, looked up): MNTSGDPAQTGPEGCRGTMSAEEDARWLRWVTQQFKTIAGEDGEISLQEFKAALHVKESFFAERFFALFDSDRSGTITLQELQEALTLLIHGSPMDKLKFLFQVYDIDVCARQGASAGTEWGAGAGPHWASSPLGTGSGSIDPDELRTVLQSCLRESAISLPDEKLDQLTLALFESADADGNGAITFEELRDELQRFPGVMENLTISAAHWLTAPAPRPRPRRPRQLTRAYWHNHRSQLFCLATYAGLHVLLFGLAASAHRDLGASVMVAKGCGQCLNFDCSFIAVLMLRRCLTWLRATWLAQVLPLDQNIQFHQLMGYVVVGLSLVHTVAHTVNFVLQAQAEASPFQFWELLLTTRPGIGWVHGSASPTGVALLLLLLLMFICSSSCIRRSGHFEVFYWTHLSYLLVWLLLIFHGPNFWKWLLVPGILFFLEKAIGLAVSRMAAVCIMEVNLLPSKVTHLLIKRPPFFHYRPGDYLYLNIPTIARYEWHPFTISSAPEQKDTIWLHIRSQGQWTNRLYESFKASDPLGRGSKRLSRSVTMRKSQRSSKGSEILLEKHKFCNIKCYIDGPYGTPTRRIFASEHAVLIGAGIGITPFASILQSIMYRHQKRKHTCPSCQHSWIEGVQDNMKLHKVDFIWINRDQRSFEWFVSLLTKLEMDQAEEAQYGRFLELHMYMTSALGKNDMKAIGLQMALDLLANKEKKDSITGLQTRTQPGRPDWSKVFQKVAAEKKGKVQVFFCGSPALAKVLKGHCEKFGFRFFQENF
# [11] = A549 cell viability effects, profiling panel, calcein-AM fluorescence, 48 h, basal (AID 1162); settings: higher = more signal; further: test concentration not given here
# [12] = adipocyte viability effects, profiling panel, cell-based, 3T3-L1 adipocytes, calcein-AM fluorescence, 48 h, basal (AID 1163); settings: 3T3-L1 adipocytes viability, higher = more signal; further: test concentration not given here
# [13] = HepG2 cell viability effects, profiling panel, calcein-AM fluorescence, 48 h, basal (AID 1164); settings: higher = more signal; further: test concentration not given here
# [14] = MM1S cell viability effects, profiling panel, calcein-AM fluorescence, 48 h, basal (AID 1165); settings: higher = more signal;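 further: viability of MM1S multiple myeloma cells under basal unstimulated conditions; test concentration not given here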
# [15] = basal RPMI8226 viability, no added stimulus, profiling panel, cell-based, calcein-AM fluorescence, 48 h, PK04 Diversity Set (AID 1166); settings: RPMI8226 myeloma viability, higher = more signal;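 further: cells grown under basal conditions without added stimulus; test concentration not given here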
# [16] = basal HepG2 mitochondrial membrane potential changes, profiling panel, cell-based, JC-1 fluorescence, 24 h, 100 nL compound (AID 1167); settings: higher = more signal; further: test concentration not given here
# [17] = basal 3T3-L1 adipocyte mitochondrial potential changes, profiling panel, cell-based, JC-1 fluorescence, 3T3-L1 adipocytes, 24 h, 100 nL compound (AID 1168); settings: JC-1 mitochondrial fluorescence, higher = more signal, called active from +8 up or from −8 down; further: test concentration not given here
# [18] = basal RPMI8226 mitochondrial membrane potential changes, profiling panel, cell-based, JC-1 fluorescence, 24 h, 100 nL compound (AID 1169); settings: RPMI8226 myeloma, JC-1 mitochondrial potential fluorescence, higher = more signal; further: test concentration not given here
# [19] = basal MM1S mitochondrial membrane potential changes, profiling panel, cell-based, JC-1 fluorescence, 24 h, 100 nL compound (AID 1170); settings: higher = more signal; further: test concentration not given here
# [20] = A549 lung cancer cell viability effects, profiling panel, resazurin fluorescence, 24 h, PK04 Diversity Set (AID 1171); settings: higher = more signal, called active from +8 up or from −8 down; further: test concentration not given here
Structure (SMILES),z-score [1],composite z-score [2],z-score [3],z-score [4],z-score [5],z-score [6],z-score [7],z-score [8],z-score [9],z-score [10],z-score [11],z-score [12],z-score [13],z-score [14],z-score [15],z-score [16],z-score [17],z-score [18],z-score [19],z-score [20]
CC(C)N1C(=O)[C@@]2(c3ccc([N+](=O)[O-])cc3)CC(=O)N(C3CCCCC3)[C@@H]2c2ccc(CO)cc21,0.0586 (inactive),-0.672,-0.716 (inactive),-0.465 (inactive),-0.393 (inactive),-0.334 (inactive),0.254,-0.898 (inactive),-0.363 (inactive),-0.316,-0.0841,-0.0435,-0.647,-0.331,0.311,-0.0357,-0.14 (inactive),-0.0593,-0.843,2.09 (inactive)
O=C1C2C=CC(C(O)c3cc(C(F)(F)F)cc(C(F)(F)F)c3)N(Nc3ccc([N+](=O)[O-])cc3)C2C(=O)N1c1ccccc1 (stereo not given),-1.58 (inactive),0.361,6.16 (inactive),2.01 (inactive),-6.7 (inactive),1.24 (inactive),-0.431,-0.378 (inactive),-2.65 (inactive),-1.68,-1.61,0.294,-3.51,-2.62,-4.06,-0.982,-0.699 (inactive),-1.03,-1.99,-0.0362 (inactive)
CCC[C@@H]1C[C@@]1(CCC)[C@@H](NP(=O)(c1ccccc1)c1ccccc1)c1ccc(Cl)cc1,-2.39 (inactive),0.0315,0.887 (inactive),0.0991 (inactive),0.278 (inactive),0.323 (inactive),0.0038,-0.769 (inactive),-1.97 (inactive),0.429,-1.19,-1.03,-1.99,-1.45,-2.28,-4.09,-0.876 (inactive),-0.618,-1.81,0.419 (inactive)
C=CCC(OC(C)=O)[C@@H]1[C@@H](N(Cc2cc3ccccc3o2)C(=O)c2ccc(C)cc2)c2cc(OCCCO)ccc2N1C(=O)Cc1ccc2ccccc2c1 (stereo not given in full),2.52 (inactive),-0.103,1.49 (inactive),0.434 (inactive),-0.884 (inactive),0.283 (inactive),0.866,0.597 (inactive),0.921 (inactive),2.32,2.34,0.133,1.18,-0.623,-0.802,3.42,-0.577 (inactive),0.0031,0.718,1.65 (inactive)
C=C(CCCC)/C(=C/C[C@@H](OC(=O)c1ccncc1)c1cccc(OCCO)c1)c1cnc2ccccc2c1,0.0513 (inactive),0.284,19.1 (active),3.53 (inactive),0.902 (inactive),1.12 (inactive),0.462,-1.21 (inactive),-0.36 (inactive),-0.509,-0.021,1.14,-0.681,-2.65,-1.5,1.99,-0.891 (inactive),-0.497,0.117,0.586 (inactive)
C=CC1c2cc(O)c(OC)cc2CCN1Cc1sc2ccccc2c1Cl (stereo not given),-1.38 (inactive),0.268,17.9 (active),5.17 (inactive),-0.604 (inactive),1.41 (inactive),-0.248,-4.21 (inactive),-2.48 (inactive),-2.08,-4.28,0.155,-4.42,-3.24,-4.45,-3.08,-0.224 (inactive),-0.811,-0.358,-0.784 (inactive)
COCCOC(=O)N1C(=O)[C@@]2(c3cc(C#Cc4ccc(OC)cc4)ccc31)[C@H](C(=O)N1CCCCCCC1)[C@H]1C(=O)O[C@H](c3ccccc3)[C@H](c3ccccc3)N1[C@@H]2c1ccc(O)cc1,0.785 (inactive),1.58,1.04 (inactive),-0.134 (inactive),-0.318 (inactive),-0.518 (inactive),1.27,-0.76 (inactive),-0.951 (inactive),-1.4,-0.938,1.07,-0.618,-0.26,-0.943,-0.73,0.88 (inactive),-0.0794,-0.559,0.545 (inactive)
CC=CC(O)C1C=CC2C(=O)N(C)C(=O)C2N1Nc1ccc([N+](=O)[O-])cc1[N+](=O)[O-] (stereo not given),-1.33 (inactive),-0.094,1.67 (inactive),0.917 (inactive),0.566 (inactive),1.1 (inactive),-0.711,-0.379 (inactive),-1.05 (inactive),-1.09,-0.481,-0.682,0.275,-1.73,-0.485,-0.744,-0.453 (inactive),0.0263,-0.635,-0.574 (inactive)
CCOC(=O)C[C@H]1[C@H](OC(=O)c2ccccc2-c2ccccc2)[C@@H](NC(=O)c2ccc3ccccc3n2)c2cc(OCCCO)ccc2N1C(=O)c1ccc2ccccc2n1,1.17 (inactive),-0.0747,3.67 (inactive),-0.774 (inactive),-1.88 (inactive),-2.15 (inactive),0.112,1.18 (inactive),1.07 (inactive),2.5,0.923,1.65,0.877,0.497,-0.237,2.39,0.309 (inactive),0.356,-0.845,0.545 (inactive)
O=C1O[C@@H](c2ccccc2)[C@@H](c2ccccc2)N2[C@@H](c3ccc(O)cc3)[C@]3(C(=O)Nc4ccccc43)[C@@H](C(=O)Nc3nc4ccccc4s3)[C@H]12,-0.198 (inactive),-0.209,1.37 (inactive),2.29 (inactive),-0.492 (inactive),1.82 (inactive),-0.132,0.642 (inactive),0.0436 (inactive),0.933,-2.07,0.353,-1.49,-3.37,-4.55,-3.64,0.169 (inactive),-1.23,-1.76,-1.9 (inactive)
C[C@H]1ON(c2ccc(C(=O)OC(C)(C)C)cc2)[C@@H](c2ccc(O)cc2)[C@@H]1C(=O)N1C(=O)OC[C@@H]1c1ccccc1,-0.569 (inactive),-0.0023,3.71 (inactive),0.622 (inactive),0.166 (inactive),0.428 (inactive),0.433,-0.414 (inactive),-0.254 (inactive),0.718,-0.674,0.97,-2.97,-2.72,-3.02,-2.36,-0.575 (inactive),-0.575,-2.36,-0.0657 (inactive)
COCCCNC(=O)[C@]1(Cc2ccccc2N=[N+]=[N-])N=C(c2ccc(OCCCO)cc2)O[C@@H]1c1ccccc1N=[N+]=[N-],-0.279 (inactive),0.616,30.8 (active),28.7 (active),1.41 (inactive),7.56 (inactive),0.105,-1.23 (inactive),0.567 (inactive),1.71,-0.795,0.0826,-3.44,-3.52,-3.99,-0.892,1.03 (inactive),-1.17,-2.71,-2.56 (inactive)
CC1CC/C=C\[C@H]2OC34C=CCN(C(C)C)C(=O)[C@H]3N(CCCCCO)C(=O)[C@@H]4C2C(=O)O1 (stereo not given in full),0.881 (inactive),-0.15,-0.54 (inactive),0.0524 (inactive),0.66 (inactive),0.427 (inactive),-0.61,0.745 (inactive),-0.338 (inactive),1.05,1.85,0.601,0.29,1.84,-1.4,0.583,0.633 (inactive),-0.137,1.9,0.98 (inactive)
CC=CC(O)C1C=CC2C(=O)N(c3ccccc3)C(=O)C2N1Nc1ccccc1 (stereo not given),0.509 (inactive),0.135,5.52 (inactive),1.17 (inactive),0.419 (inactive),1.17 (inactive),-0.959,0.209 (inactive),-4.28 (inactive),-2.42,1.04,-0.511,1.05,0.214,-0.279,-0.222,0.243 (inactive),-0.866,-0.749,0.0599 (inactive)
CC[C@@H]1[C@H]2C3C(=O)N(CC)C(=O)C3CC(=O)[C@H]2[C@H](c2ccc(C)cc2)N1S(=O)(=O)c1ccc(C)cc1 (stereo not given in full),-0.272 (inactive),0.0026,2.27 (inactive),1.99 (inactive),0.925 (inactive),1.3 (inactive),-0.12,0.5 (inactive),0.458 (inactive),0.0674,-0.138,-0.303,-0.581,0.453,-0.144,0.248,0.438 (inactive),0.485,-1.02,-0.0875 (inactive)
O=C1O[C@H](c2ccccc2)[C@H](c2ccccc2)N2[C@H]1[C@@H](C(=O)O)[C@]1(C(=O)Nc3ccccc31)[C@H]2c1ccc(O)cc1,-0.611 (inactive),-0.0501,1.26 (inactive),0.789 (inactive),-0.236 (inactive),0.678 (inactive),0.374,-0.295 (inactive),-0.697 (inactive),1.31,0.29,-0.268,-0.733,0.0137,0.605,-1.33,-1.43 (inactive),0.73,0.0818,0.769 (inactive)
COc1cc(OC)c(C(O)C2C=CC3C(=O)N(c4ccccc4)C(=O)C3N2Nc2ccc(C#N)cc2)cc1Br (stereo not given),-0.652 (inactive),0.843,25 (active),11.4 (active),1.39 (inactive),1.76 (inactive),-0.962,-1.41 (inactive),-5.35 (inactive),-2.08,0.423,-0.693,-0.268,-0.475,-0.241,-1.66,-0.403 (inactive),-0.129,-0.00738,-0.578 (inactive)
Cc1ccc(S[C@]2(C(=O)NC3CC3)CC(=O)N(Cc3ccccc3Cl)[C@@H]2c2ccc(CO)cc2I)cc1,0.386 (inactive),0.191,6.9 (inactive),0.789 (inactive),0.796 (inactive),0.0589 (inactive),-0.331,1.53 (inactive),-1.86 (inactive),1.12,0.0293,0.0656,0.556,-2.36,-2.05,0.474,0.515 (inactive),-0.498,-1.45,-0.889 (inactive)
